# FBPA coupling cs: inhibits coupling enzyme system, counter-screen for aldolase hits; hit rate 0.67% among 290,000; activity change, negative = inhibition, % at 58.2 µM, hits read low; AID 2472; coupling enzyme system counterscreen, AmpLite Red fluorescence; in the data active = activity change below about -30%
#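 Final compound at 57.5 uM, incubated 10 min at RT with coupling enzyme reagent (glyceraldehyde-3-phosphate), then 20 min with substrate and AmpLite Red detection. Fluorescence read at 525/598 nm; tests interference with the coupling assay, not aldolase inhibition.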
# Tau ThT inhib: blocks human tau fibril formation measured by thioflavin T. hit rate 2.1% among 270,000. P10636. recombinant tau K18 P301L, heparin-induced fibrillization, ThT fluorescence. AID 1460. Potency, µM (highest dose often 57.4 µM), without a hit: at the highest dose activity, negative = inhibition, actives largely listed as inhibitors; also: potency is read from the fitted curve at half-maximal effect; nearly all actives have a fitted effect of over 55% in size
# Target sequence (P10636 561-689 P618L limits assumed): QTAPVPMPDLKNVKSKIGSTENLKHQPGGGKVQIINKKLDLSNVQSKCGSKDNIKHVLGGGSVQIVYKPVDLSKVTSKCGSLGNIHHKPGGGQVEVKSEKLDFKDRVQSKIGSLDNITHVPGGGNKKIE
#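 Heparin-induced (20 uM) aggregation of recombinant human K18 P301L tau, 15 uM unlabeled with 0.24 uM labeled, pH 7 acetate buffer, 6 hr at 37 C with compound. Fibrils quantified by 30 uM ThT fluorescence after 1 hr ambient incubation.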
# Tau fibril FP: tau fibrillization inhibition (FP). K18 P301L tau heparin fibrillization, Alexa594 FP, 6 h. Potency, µM (doses to about 57.7 µM), inactives show top-dose activity, negative = inhibition, usual class: inhibitors. hit rate 0.39% among 280,000. AID 1468; also: potency is read from the fitted curve at half-maximal effect; nearly all actives have a fitted effect of over 55% in size
#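 Human tau K18 […] P301L fragment, 15 uM unlabeled plus 0.24 uM Alexa 594-labeled tau (final), with compound and 20 uM heparin in 100 mM sodium acetate pH 7; 6 hr at 37 C, then Alexa 594 FP read.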
# Tau fluor cs: counter-screen for tau fibril formation inhibitors; hit rate 0.93% among 280,000; Potency, µM (titrated, usually from 57.7 µM), for inactives: at the top dose activity change, negative = decrease; AID 1463; tau K18 P301L (four-repeat tau fragment) Alexa594 fluorescence, heparin fibrillization; also: potency is read from the fitted curve at half-maximal effect; nearly all actives have a fitted effect of over 55% in size
#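 Human K18 P301L tau (15 uM unlabeled plus 0.24 uM Alexa 594-labeled, final) in 100 mM sodium acetate pH 7 was mixed with compound and 20 uM heparin and incubated 6 hr at 37 C.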
# Sfp inh: blocks B. subtilis Sfp PPTase activity; Q9F4F7; Biochemical Sfp PPTase activity, qHTS; Potency, µM, without a hit: largest response in the series, negative = inhibition, hits mostly inhibitors; hit rate 3.5% among 310,000; AID 1490;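 also: the enzyme is Sfp with the accession as filed and its product quenches rhodamine fluorescence; potency is read from the fitted curve at half-maximal effect; 0% = enzyme reaction without inhibitor and -100% = no enzyme wells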
#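 After 15 min at room temperature with compound, 15 nM Sfp received 5 uM rhodamine-CoA plus 12.5 uM BHQ-2-ybbR (50 mM Hepes pH 7.6, 10 mM MgCl2). Rate came from the fluorescence difference over 30 min, ex 525/em 598 nm.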
# G9a inh: inhibitors of human histone lysine methyltransferase G9a. Q96KQ7. G9a H3K9 monomethylation, AlphaScreen, 2 h. Potency, µM (top dose mostly 102 µM), for inactives: top-dose activity, negative = inhibition, hits mostly inhibitors. hit rate 8.8% among 350,000; also: potency is read from the fitted curve at half-maximal effect; nearly all actives have a fitted effect of over 75% in size
# Target sequence (Q96KQ7 913-1193 limits assumed): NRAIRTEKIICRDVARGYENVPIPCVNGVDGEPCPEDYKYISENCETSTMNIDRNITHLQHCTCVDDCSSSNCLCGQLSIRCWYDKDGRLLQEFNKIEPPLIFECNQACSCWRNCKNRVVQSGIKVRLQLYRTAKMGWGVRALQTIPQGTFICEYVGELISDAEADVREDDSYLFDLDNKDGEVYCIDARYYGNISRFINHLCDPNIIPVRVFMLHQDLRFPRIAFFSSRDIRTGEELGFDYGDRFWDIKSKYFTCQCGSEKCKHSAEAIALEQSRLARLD
#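 Step 1: enzyme (final 20 nM) with compound, 15 min RT. Step 2: substrate peptide 500 nM and SAM 20 uM, 2 h RT. Step 3: anti-H3K9me1 antibody and AlphaScreen beads, 10 min, then plate read.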
# The depositor's hits bear a star; ? = inconclusive; . = not tested or not shown; ! = not confirmed by another sample; [ ] = dose if it differs, or a comment. A selection: hits, their analogues and other compounds. The true share with any hit is near 11%. Unless noted, calls follow the shape of the dose curve; as a rule, active = well fitted curve in the direction sought with a large enough effect; inconclusive = small, poorly fitted or top-dose-only effect, or another doubt; inactive = no such curve, though single readings can be large; an effect the other way counts as inactive or inconclusive. Unless noted, % is scaled to controls: 0 for no effect and ±100 for the full control effect.
SMILES,FBPA coupling cs,Tau ThT inhib,Tau fibril FP,Tau fluor cs,Sfp inh,G9a inh
COc1ccc(C2NC(=O)c3ccccc3N2)cc1OC (centres undefined),1,-11%,?,-14%,21%,-15%[59 µM]
COc1ccc(-c2noc(N3CCC(C(=O)NCCCN4CCCC(C)C4)CC3)n2)cc1 (centres undefined),2,.,.,.,7%,.
COc1cc(C2SC(C)C(=O)N2CCc2ccccc2)cc(OC)c1OC (centres undefined),1,?,-9%,-15%,-6%,50µM*
CCS(=O)(=O)N1CCN(c2ccc([N+](=O)[O-])c(NCC3CCCO3)c2)CC1 (centres undefined),-2,?,-5%,-2%,13%,-19%
Cc1cc(/C=C2\NC(=O)NC2=O)c(C)n1-c1ccc(N2CCOCC2)cc1,-14,?,?,?,0%,.
COc1ccc(NC(=O)NCc2cccn2Cc2ccc(F)cc2)cc1OC,.,-14%,5%,?,.,6%[59 µM]
CCN(C(=O)CSc1nc2ccccc2o1)c1c(N)n(Cc2ccccc2)c(=O)[nH]c1=O,.,.,.,.,.,7.1µM*
C(=C\c1ccccc1)/CSc1ccccn1,-1,-10%,2%,-12%,11%,164%
CS(=O)(=O)c1ccc2nc(NC(=O)C3CCCO3)sc2c1 (centres undefined),1,0%,-7%,15%[2.34 µM],19%,-4%
CCN1C(=O)C=CC1=O,.,-2%,?,5%,.,1µM*!
S=C(NCc1ccc2c(c1)OCO2)Nc1ccc(-c2nc3ccccc3[nH]2)cc1,0,?,?,13µM*[quencher],5%,?
Cc1ccc(C(=O)NCCS(=O)(=O)N2CCN(c3ccccc3F)CC2)cc1[N+](=O)[O-],3,.,.,.,7%,12%
CN(C)/C=C1/C(=O)N(c2ccc([N+](=O)[O-])cc2)N=C1c1ccccc1,6,22µM*,-11%,?,-2%,?
Clc1ccc(SCCOCCN2CCCCC2)cc1,-4,-3%,0%,2%,56µM*,?
Cc1ccccc1OCC(=O)Nc1cc(S(=O)(=O)N2CCCCC2)ccc1N1CCN(C)CC1,-3,-5%,1%,8%,-3%,-38%
COc1cc(C(=O)Nc2scc(-c3ccc(Br)cc3)c2C(=O)O)cc(OC)c1OC,-7,.,.,.,16%,?
CC1=C(C(=O)Nc2ccc(Cl)cc2)C(c2ccncc2)C(C#N)=C(SCC(N)=O)N1 (centres undefined),-7,10%,3%,1%,89µM*,?
CCOC1=NN(c2ccccc2)C(=O)/C1=C\N(C)C,-1,-4%,8%,-3%,-4%,?
CCOc1ccc(OCC)c(NC(=O)C(NS(=O)(=O)c2cccs2)c2ccccc2)c1 (centres undefined),.,4%,-3%,-20%,.,-2%[59 µM]
Nc1nnc(SCC(=O)Nc2sc3c(c2C(=O)c2ccccc2)CCCC3)s1,-3,?,-8%,?,-17%,?
CC(C)c1ccc(NC(=O)CSC2=Nc3ccccc3C3=NC(CC(=O)NCc4cccs4)C(=O)N23)cc1 (centres undefined),.,-6%,2%,-29%,.,0%[59 µM]
Clc1ccc(-c2nc(/C=N/N3CCOCC3)c3ccccn23)cc1,-4,?,-5%,?,-14%,28µM*
Cc1ccc(-c2csc3ncn(/N=C/N(C)C)c(=O)c23)o1,-1,-4%,1%,0%,-6%,-14%[59 µM]
CCOc1ccc(C(=O)/C=C/Nc2ccc(S(=O)(=O)Nc3onc(C)c3C)cc2)cc1,-3,4%,6%,6%,?,1.6µM*
CCOC(=O)c1c(C)[nH]c(CCC(=O)NCc2cc(Br)ccc2OC)c1C,.,?,8%,?,.,0%[59 µM]
COC(=O)c1ccc(OCC(O)CN2CCN(C(=O)c3ccco3)CC2)cc1 (centres undefined),-6,.,.,.,?,28µM*
CC(C)(C)OC(=O)N1CCC(c2c(C(=O)N3CCN(C(=O)c4ccco4)CC3)cnn2-c2ccccc2Cl)CC1,.,-10%,-4%,-8%,.,?
N#CC/C(N)=N/Nc1nc2ccccc2nc1Cc1ccccc1,-2,.,.,.,-9%,50µM*
CCc1ccc(OCC(=O)Nc2ccc(Cl)c(-c3nc4cc(C)cc(C)c4o3)c2)cc1,.,-5%,-13%,-17%,.,7%[59 µM]
Cc1c(C(=O)NC(C)C)oc2c1-c1[nH]ncc1CC2,-39*,?,0%,-8%,4%,-20%[59 µM]

# Assay outcomes from PubChem.
